Laboratory results: PubChem BioAssay (NCATS)
Results filed as inconclusive are left out. Calls of active or inactive are those of the source. Unless noted, the call rests on the fitted dose curve.

What was measured:
[1] = target: Estrogen receptor (Homo sapiens) (UniProt P03372); test: qHTS assay for small molecule agonists of estrogen receptor alpha signaling (AID 588514); conditions: ER-alpha-UAS-bla HEK293, beta-lactamase ratio, 18 h; series mostly up to 76.8 µM;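 further: 0% = vehicle only and 100% = reference agonist; nearly all actives have a fitted effect of over 70% in size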
Sequence of Estrogen receptor (Homo sapiens) (P03372 whole entry, looked up): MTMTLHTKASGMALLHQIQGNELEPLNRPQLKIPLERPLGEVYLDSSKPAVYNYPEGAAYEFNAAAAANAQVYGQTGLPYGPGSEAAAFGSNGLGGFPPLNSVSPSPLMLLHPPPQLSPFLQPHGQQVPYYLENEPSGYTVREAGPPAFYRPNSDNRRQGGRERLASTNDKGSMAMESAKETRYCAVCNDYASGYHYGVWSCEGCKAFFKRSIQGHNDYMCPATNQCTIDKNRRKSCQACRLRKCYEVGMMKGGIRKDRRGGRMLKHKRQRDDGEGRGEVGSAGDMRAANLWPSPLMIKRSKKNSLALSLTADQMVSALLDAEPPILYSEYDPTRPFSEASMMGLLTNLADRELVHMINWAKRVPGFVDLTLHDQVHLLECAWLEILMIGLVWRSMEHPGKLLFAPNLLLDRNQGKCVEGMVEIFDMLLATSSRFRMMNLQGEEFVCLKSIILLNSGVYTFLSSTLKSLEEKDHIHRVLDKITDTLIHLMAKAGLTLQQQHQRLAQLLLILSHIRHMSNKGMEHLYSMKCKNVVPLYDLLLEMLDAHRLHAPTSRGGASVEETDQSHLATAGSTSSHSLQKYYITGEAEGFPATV
Method in brief: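 ER-alpha-UAS-bla GripTite HEK 293 cells in medium with 2% charcoal/dextran-treated FBS were treated with compound titrations at 37 C for 18 hrs; beta-lactamase reporter read by CCF4 fluorescence after 2 hrs at RT.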

[2] = target: Glucocorticoid receptor (Homo sapiens) (UniProt P04150); test: qHTS assay for small molecule agonists of glucocorticoid receptor signaling (AID 588532; active means well fitted curve in the direction sought with a large enough effect in the signal ratio, with a control signal flat; the % refers to the signal ratio;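 further: 100% = dexamethasone at 0.1 µM and 0% = DMSO only wells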); conditions: HeLa MMTV-bla, beta-lactamase ratio, agonist, 18 h; stronger effect = higher value; percent of dexamethasone control, DMSO zero
Sequence of Glucocorticoid receptor (Homo sapiens) (P04150 whole entry, looked up): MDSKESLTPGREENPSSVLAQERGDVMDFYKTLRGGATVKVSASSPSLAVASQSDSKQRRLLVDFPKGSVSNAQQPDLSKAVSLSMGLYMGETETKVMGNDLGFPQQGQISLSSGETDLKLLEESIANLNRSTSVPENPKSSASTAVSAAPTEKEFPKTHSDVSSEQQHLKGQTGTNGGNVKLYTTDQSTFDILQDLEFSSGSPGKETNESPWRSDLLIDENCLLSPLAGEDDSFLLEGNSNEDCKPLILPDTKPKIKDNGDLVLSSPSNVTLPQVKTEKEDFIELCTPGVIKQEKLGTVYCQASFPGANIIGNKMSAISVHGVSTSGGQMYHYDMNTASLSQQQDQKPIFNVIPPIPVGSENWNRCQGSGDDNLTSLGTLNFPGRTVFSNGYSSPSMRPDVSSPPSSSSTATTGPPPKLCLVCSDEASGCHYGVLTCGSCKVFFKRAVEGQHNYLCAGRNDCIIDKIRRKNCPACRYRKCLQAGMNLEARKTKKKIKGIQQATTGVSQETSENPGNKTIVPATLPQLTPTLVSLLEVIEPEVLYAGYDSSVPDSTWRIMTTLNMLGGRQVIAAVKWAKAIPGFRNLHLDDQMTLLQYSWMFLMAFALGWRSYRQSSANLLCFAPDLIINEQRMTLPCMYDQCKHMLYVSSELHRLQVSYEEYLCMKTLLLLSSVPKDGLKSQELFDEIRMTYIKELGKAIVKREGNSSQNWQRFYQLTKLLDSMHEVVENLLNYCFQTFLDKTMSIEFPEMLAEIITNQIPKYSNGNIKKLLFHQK
Method in brief: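 MMTV-bla HeLa, beta-lactamase reporter; medium with 1% charcoal/dextran-stripped FBS; cpds up to 92 uM, 18 h, 37 C; CCF4 readout 460/530 nm; Hill fit → EC50, efficacy vs 0.1 uM dexamethasone = 100%.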

[3] = target: Glucocorticoid receptor (Homo sapiens) (UniProt P04150); test: qHTS assay for small molecule antagonists of glucocorticoid receptor signaling (AID 588533; active means well fitted inhibition curve with a large enough effect in the signal ratio, with a control signal flat, not every such curve was filed as active; the % refers to the signal ratio;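 further: cells stimulated with 2 nM dexamethasone as agonist; on the % scale 0 is the no-effect control and ±100 the full control effect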); conditions: HeLa MMTV-bla, GRE beta-lactamase ratio, antagonist mode, 18 h; series mostly up to 76.8 µM
Method in brief: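 Antagonist-mode qHTS: compound titrations added to GRE-bla HeLa cells, then dexamethasone 2 nM final; 18 h, 37 C. CCF4 FRET fluorescence normalized to dexamethasone and DMSO; IC50 from Hill fit.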

[4] = target: Peroxisome proliferator-activated receptor gamma (Homo sapiens) (UniProt P37231); test: qHTS assay for small molecule agonists of peroxisome proliferator-activated receptor gamma signaling (AID 588536; active means well fitted curve in the direction sought with a large enough effect in the signal ratio, with a control signal flat, not every such curve was filed as active; the % refers to the signal ratio;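 further: 0% = DMSO basal wells and 100% = rosiglitazone at 2 µM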); conditions: HEK293 PPARg-UAS-bla, beta-lactamase ratio, 16 h, percent of rosiglitazone response, DMSO as zero; series mostly up to 76.7 µM
Sequence of Peroxisome proliferator-activated receptor gamma (Homo sapiens) (P37231 whole entry, looked up): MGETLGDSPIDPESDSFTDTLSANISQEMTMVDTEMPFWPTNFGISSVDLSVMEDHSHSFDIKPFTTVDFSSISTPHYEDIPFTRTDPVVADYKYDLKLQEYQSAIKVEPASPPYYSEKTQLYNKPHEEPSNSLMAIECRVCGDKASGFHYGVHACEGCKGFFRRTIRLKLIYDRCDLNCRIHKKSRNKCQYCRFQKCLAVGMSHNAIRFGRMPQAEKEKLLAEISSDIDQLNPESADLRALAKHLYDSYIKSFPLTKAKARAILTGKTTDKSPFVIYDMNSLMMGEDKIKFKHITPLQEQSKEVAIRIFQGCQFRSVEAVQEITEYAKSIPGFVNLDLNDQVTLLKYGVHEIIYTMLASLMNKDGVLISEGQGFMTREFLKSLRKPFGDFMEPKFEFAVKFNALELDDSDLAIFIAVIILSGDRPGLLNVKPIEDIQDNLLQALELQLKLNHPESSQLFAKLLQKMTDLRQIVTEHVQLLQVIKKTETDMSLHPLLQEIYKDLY
Method in brief: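 Test agents, titrated, stimulated HEK293 UAS-bla cells overnight (16 h, 37 C). Substrate CCF4 was then added for two hours at room temperature before fluorescence reading.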

[5] = target: Vitamin D3 receptor (Homo sapiens) (UniProt P11473); test: qHTS assay for small molecule antagonists of vitamin D receptor signaling (AID 588541); conditions: HEK293T VDR-UAS-bla, beta-lactamase ratio, antagonist mode; series mostly up to 76.7 µM;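 further: receptor activated by calcitriol during compound treatment; on the % scale 0 is the no-effect control and ±100 the full control effect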
Sequence of Vitamin D3 receptor (Homo sapiens) (P11473 whole entry, looked up): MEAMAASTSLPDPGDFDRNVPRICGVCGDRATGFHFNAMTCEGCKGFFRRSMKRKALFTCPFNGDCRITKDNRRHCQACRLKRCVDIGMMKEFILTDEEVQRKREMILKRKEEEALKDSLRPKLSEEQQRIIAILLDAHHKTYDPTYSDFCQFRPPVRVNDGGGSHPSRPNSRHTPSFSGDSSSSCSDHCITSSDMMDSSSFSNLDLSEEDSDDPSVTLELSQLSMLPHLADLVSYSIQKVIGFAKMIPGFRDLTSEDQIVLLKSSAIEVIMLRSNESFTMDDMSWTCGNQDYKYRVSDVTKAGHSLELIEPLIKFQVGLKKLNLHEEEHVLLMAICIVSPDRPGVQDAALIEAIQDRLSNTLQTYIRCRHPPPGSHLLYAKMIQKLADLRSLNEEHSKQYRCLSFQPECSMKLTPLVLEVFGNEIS
Method in brief: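 VDR-UAS-bla HEK293T cells (2000/well, 2% charcoal-stripped FBS) were treated with titrated compounds plus 1-alpha,25-dihydroxyvitamin D3 (50 nM or 3 nM final) for 16 h at 37 C. CCF4 beta-lactamase fluorescence was read; Hill fits gave IC50.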

[6] = target: Vitamin D3 receptor (Homo sapiens) (UniProt P11473); test: qHTS assay for small molecule agonists of vitamin D receptor signaling (AID 588543); conditions: HEK293T VDR-UAS-bla, beta-lactamase ratio, 16 h; series mostly up to 76.8 µM;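 further: 0% = DMSO basal and 100% = reference agonist control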
Method in brief: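 VDR-UAS-bla HEK293T cells, 2000/well, 2% charcoal-stripped FBS; compound titration 16 h at 37 C; CCF4 beta-lactamase ratio read. Normalized to 50 nM 1-alpha,25-dihydroxyvitamin D3 (100%) and DMSO; Hill fit gives EC50, efficacy.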

[7] = qHTS assay for small molecule agonists of retinoid X receptor alpha signaling (AID 588544); conditions: HEK293T RXRa-UAS-bla, beta-lactamase reporter, 18 h; 530 nm emission;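 on activation: 0% = DMSO basal wells and 100% = reference agonist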
[8] = target: Retinoic acid receptor RXR-alpha (Homo sapiens) (UniProt P19793); test: as above; conditions: HEK293T RXRa-UAS-bla, beta-lactamase reporter, 18 h; series mostly up to 76.7 µM
Sequence of Retinoic acid receptor RXR-alpha (Homo sapiens) (P19793 whole entry, looked up): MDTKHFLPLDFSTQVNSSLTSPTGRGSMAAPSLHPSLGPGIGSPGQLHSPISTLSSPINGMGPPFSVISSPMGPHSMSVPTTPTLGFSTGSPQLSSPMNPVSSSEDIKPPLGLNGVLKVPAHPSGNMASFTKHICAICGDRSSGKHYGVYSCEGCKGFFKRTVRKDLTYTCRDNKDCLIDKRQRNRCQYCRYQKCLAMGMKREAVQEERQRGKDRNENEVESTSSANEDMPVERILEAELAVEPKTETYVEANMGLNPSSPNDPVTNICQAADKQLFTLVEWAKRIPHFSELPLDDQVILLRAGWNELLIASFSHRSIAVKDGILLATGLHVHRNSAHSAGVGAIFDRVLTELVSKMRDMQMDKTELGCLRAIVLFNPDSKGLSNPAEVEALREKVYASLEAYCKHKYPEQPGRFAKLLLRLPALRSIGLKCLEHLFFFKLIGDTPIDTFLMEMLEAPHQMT

[9] = qHTS assay for small molecule antagonists of retinoid X receptor alpha signaling (AID 588546; active means well fitted inhibition curve with a large enough effect in the signal ratio, with a control signal flat, not every such curve was filed as active; the % refers to the signal ratio;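 further: cells stimulated with 9-cis-retinoic acid as agonist; on the % scale 0 is the no-effect control and ±100 the full control effect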); conditions: HEK293T RXRa-UAS-bla, beta-lactamase ratio, antagonist mode; measured here: W530 green channel, cytotoxicity proxy
Method in brief: (§1)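 Beta-lactamase reporter inhibition, read as CCF4 fluorescence ratio (ex 405, em 460/530 nm) after 2 h at RT. HEK293T UAS-bla cells, 2500/well, were stimulated with 9-cis-RA at 500 or 100 nM final alongside test compound for 18 h at 37 C.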

[10] = target: Retinoic acid receptor RXR-alpha (Homo sapiens) (UniProt P19793); test: as above; conditions: HEK293T RXRa-UAS-bla, beta-lactamase ratio, antagonist mode
Method in brief: as §1

[11] = qHTS assay for small molecule activators of the nuclear factor-kappa B (NF-kB) signaling pathway (AID 651749; active means well fitted activation curve with a large enough effect in the signal ratio; the % refers to the signal ratio; further: % of control where 0% means no effect); conditions: NF-kB-bla ME-180 cells, beta-lactamase FRET ratio, 16 h; activation: stronger effect = higher value
Method in brief: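 ME-180 cells stably carrying a beta-lactamase reporter under an NF-kB response element were exposed to compound or DMSO vehicle for 16 hr at 37C, 5% CO2. Pathway activation was read by FRET, since reporter expression disrupts FRET.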

[12] = qHTS assay for environmental chemicals that activate the Aryl hydrocarbon Receptor (AhR) signaling pathway (AID 651777; active means well fitted curve in the direction sought with a large enough effect; an effect the other way counts as inactive or inconclusive; further: % of control where 0% means no effect; nearly all actives have a fitted effect of over 15% in size); conditions: 1A2-DRE human hepatoma cells, luciferase, 24 h; activation: stronger effect = higher value
Method in brief: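 Induction of CYP1A2 transcription through AhR is detected by luciferase in 1A2-DRE hepatoma cells. Compounds or DMSO act for 24 hr at 37 C before a 30 min One-Glo step at room temperature.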

[13] = qHTS assay for small molecule agonists of the antioxidant response element (ARE) signaling pathway measured by Nrf2-dependant transcriptional activity (AID 720636; active means well fitted curve in the direction sought with a large enough effect in the repeat runs; an effect the other way counts as inactive or inconclusive;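 further: HepG2 cells with an ARE-driven luciferase reporter; % of control where 0% means no effect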); conditions: ARE-luc HepG2, Nrf2 luciferase reporter, 16 h; series mostly up to 92.4 µM
Method in brief: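 We exposed ARE-luc HepG2 cells, seeded in assay medium with 1% dialyzed FBS and allowed 6 hr to adhere, to test compounds overnight (16 hr, 37 C) before measuring luciferase with ONE-Glo.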

[14] = qHTS assay for small molecule agonists of the antioxidant response element (ARE) signaling pathway measured by Nrf2-dependant transcriptional activity - cell viability counter screen (AID 720653; active means well fitted curve in the direction sought with a large enough effect in the repeat runs; an effect the other way counts as inactive or inconclusive; further: on the % scale 0 is the no-effect control and ±100 the full control effect); conditions: ARE-bla HepG2 viability, CellTiter-Glo ATP luminescence, 16 h; max response: stronger effect = lower value
Method in brief: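 ARE-bla HepG2 cells (2,000/well) rested 5 hrs at 37C/5% CO2, then exposed to compounds in DMSO for 16 hrs. Viability was read in the same wells as intracellular ATP by luminescence, 30 min at room temperature after reagent addition.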

[15] = qHTS assay for cell viability of HEK293 cells (AID 743288; active means well fitted curve in the direction sought with a large enough effect; an effect the other way counts as inactive or inconclusive; further: on the % scale 0 is the no-effect control and ±100 the full control effect; nearly all actives have a fitted effect of over 50% in size); conditions: ATP luminescence (CellTiter-Glo), 18 h; max response: stronger effect = lower value
Method in brief: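 Parental HEK293 cells, 2,000 per well, preincubated at least 5 h at 37 C, then exposed to compounds in DMSO for 18 h at 37 C. Viability by CellTiter-Glo ATP luminescence after 30 min at room temperature.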

[16] = qHTS assay for cell viability of the p53RE-bla HCT-116 cell line (AID 743292; active means well fitted curve in the direction sought with a large enough effect; an effect the other way counts as inactive or inconclusive; further: on the % scale 0 is the no-effect control and ±100 the full control effect; nearly all actives have a fitted effect of over 55% in size); conditions: p53RE-bla HCT-116 viability, ATP luminescence, 16 h; series mostly up to 95 µM
Method in brief: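 In this qHTS counter-screen, metabolically competent p53RE-bla HCT-116 cells were counted via their ATP content. Compounds were applied for 16 h at 37 C and luciferase-coupled luminescence was measured.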

[17] = target: Nuclear receptor subfamily 1 group I member 2 (Rattus norvegicus) (UniProt Q9R1A7); test: qHTS assay for small molecule activators of the rat pregnane X receptor (rPXR) signaling pathway (AID 651751; call rule not given here; further: 0% is about no effect); conditions: rPXR reporter cells, luciferase (One-Glo), 24 h
Sequence of Nuclear receptor subfamily 1 group I member 2 (Rattus norvegicus) (Q9R1A7 whole entry, looked up): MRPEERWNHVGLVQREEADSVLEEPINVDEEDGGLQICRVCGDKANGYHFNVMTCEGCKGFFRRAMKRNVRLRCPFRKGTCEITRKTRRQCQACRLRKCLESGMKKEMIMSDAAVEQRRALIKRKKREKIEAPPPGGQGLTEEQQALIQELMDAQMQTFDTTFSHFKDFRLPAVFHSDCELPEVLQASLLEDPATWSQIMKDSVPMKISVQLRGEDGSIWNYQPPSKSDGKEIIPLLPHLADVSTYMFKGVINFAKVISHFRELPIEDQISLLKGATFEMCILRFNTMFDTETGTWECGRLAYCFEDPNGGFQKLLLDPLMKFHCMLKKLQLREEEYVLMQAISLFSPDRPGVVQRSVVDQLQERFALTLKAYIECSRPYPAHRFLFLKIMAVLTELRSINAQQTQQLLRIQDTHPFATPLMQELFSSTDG

[18] = qHTS assay for small molecule activators of the human pregnane X receptor (PXR) signaling pathway (AID 720659; call rule not given here; further: 0% is about no effect); conditions: DPX-2 HepG2 CYP3A4-luciferase, 24 h; series mostly up to 92.3 µM
[19] = target: Thyroid hormone receptor beta (Homo sapiens) (UniProt P10828); test: qHTS assay for small molecule agonists of thyroid hormone receptor beta signaling (AID 588545); conditions: TR-UAS-bla GripTite HEK 293, beta-lactamase ratio, agonist mode, 18 h; series mostly up to 76.7 µM
Sequence of Thyroid hormone receptor beta (Homo sapiens) (P10828 whole entry, looked up): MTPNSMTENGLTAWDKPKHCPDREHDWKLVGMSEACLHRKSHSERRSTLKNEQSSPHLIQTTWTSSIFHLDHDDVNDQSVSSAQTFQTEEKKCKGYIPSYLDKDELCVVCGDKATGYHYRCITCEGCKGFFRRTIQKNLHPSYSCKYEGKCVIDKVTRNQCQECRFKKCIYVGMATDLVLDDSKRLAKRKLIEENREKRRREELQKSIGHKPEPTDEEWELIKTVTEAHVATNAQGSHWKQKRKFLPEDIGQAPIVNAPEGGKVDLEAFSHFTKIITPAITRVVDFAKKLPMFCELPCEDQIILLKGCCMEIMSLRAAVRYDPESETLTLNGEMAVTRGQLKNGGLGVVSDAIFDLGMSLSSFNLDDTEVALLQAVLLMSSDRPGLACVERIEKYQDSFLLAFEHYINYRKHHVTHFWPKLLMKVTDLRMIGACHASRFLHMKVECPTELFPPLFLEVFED
Method in brief: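 In this cell-based screen, titrated compounds act on HEK 293 cells held in medium with 2% charcoal/dextran FBS, NEAA and pyruvate for 18 hrs at 37 C. Responses are expressed relative to T3 (10 nM) as 100% and basal DMSO as 0%.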

[20] = target: Peroxisome proliferator-activated receptor alpha (Homo sapiens) (UniProt Q07869); test: qHTS assay for small molecule agonists of the peroxisome proliferator-activated receptor alpha (PPARalpha) signaling pathway (AID 651778; active means well fitted curve in the direction sought with a large enough effect; an effect the other way counts as inactive or inconclusive; further: % of control where 0% means no effect); conditions: PathHunter PPARalpha complementation, chemiluminescence, 6 h; max response: stronger effect = higher value
Sequence of Peroxisome proliferator-activated receptor alpha (Homo sapiens) (Q07869 whole entry, looked up): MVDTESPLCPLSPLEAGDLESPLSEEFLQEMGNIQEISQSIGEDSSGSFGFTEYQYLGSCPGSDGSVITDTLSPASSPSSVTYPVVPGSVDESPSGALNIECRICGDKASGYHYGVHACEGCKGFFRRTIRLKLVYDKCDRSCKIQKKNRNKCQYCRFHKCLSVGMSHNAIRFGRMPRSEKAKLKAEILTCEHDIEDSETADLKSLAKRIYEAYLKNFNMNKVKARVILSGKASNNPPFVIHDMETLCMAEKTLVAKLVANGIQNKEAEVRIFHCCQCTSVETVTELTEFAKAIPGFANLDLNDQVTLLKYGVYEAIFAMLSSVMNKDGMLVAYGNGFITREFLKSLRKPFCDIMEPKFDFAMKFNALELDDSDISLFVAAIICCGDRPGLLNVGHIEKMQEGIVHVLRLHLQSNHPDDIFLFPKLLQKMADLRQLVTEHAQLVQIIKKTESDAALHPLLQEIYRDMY
Method in brief: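 Cells plated at 2,000/well and held overnight at 37 C, 5% CO2, then compound added by pin tool for 6 hr; after PathHunter detection reagent and 60 min at room temperature, chemiluminescence from enzyme complementation was read.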

CCCCCCCCCC(C)=O
-16.2%: max response [7]
inactive: Potency [1] | activation [2] -12.1% | Potency [3] | outcome [4] | Potency [5] | outcome [6] | Potency [8] | max response [10] -4.81% | activation [11] 0.316% | activation [12] 0.0383% | Potency [13] | max response [14] -10.8% | max response [15] -5.17% | Potency [16] | max response [17] -2.12% | outcome [18]
-6.07%: max response [9]

C/C=C/C/C=C\CCCCCCCCOC(C)=O
-5.66%: max response [9]
inactive: Potency [1] | outcome [4] | Potency [5] | outcome [6] | Potency [8] | Potency [19] | max response [10] -0.494% | activation [11] -0.792% | activation [12] 1.59% | max response [20] -1.2% | Potency [13] | max response [14] 5.44% | max response [15] 0.639% | Potency [16] | max response [17] 0.0563% | outcome [18]
-14.4%: max response [7]

CC(C)OC(=O)c1ccccc1C(=O)OC(C)C
-19.4%: max response [9]
inactive: Potency [1] | activation [2] -6.71% | Potency [3] | outcome [4] | Potency [5] | outcome [6] | Potency [8] | max response [10] -1.37% | activation [11] -2.02% | activation [12] 1.05% | max response [20] -0.635% | Potency [13] | max response [14] 0.0901% | max response [15] -5.59% | Potency [16] | max response [17] 2.54% | outcome [18]
-10.4%: max response [7]

CC(C)(C)c1cccc(C(C)(C)C)c1O
-8.93%: max response [7]
-10.7%: max response [9]
inactive: Potency [1] | activation [2] -7.64% | Potency [3] | outcome [4] | Potency [8] | Potency [19] | max response [10] -0.1% | activation [11] -0.872% | activation [12] 0.241% | max response [20] -2.21% | Potency [13] | max response [14] -3.7% | max response [15] 0.51% | Potency [16] | max response [17] 0.577% | outcome [18]
